These results are taken from PMC5540273 (PLoS ONE, 2017).

SMILES strings stand for the structures.
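Also: KINOMEscan kinase panel screen.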

The subject of this experiment is EPHA7. The settings on record: concentration: 1 μM, replicates: in singlicate; n = 1.
For `COc1cc(Nc2nccc(N3CCC(NC(=O)C4COc5ccccc5O4)C3)n2)cc(OC)c1OC` (stereo not shown) [GSK1379761], the “%Inh” value was 0%.

For `COc1cccc(-n2cnc3c(N)ncnc32)c1` [SKF-97416], the “%Inh” value was determined as 0%.

For `CC(C)(C)c1ccc(C(=O)Nc2cn3cc(-c4ccccc4)ccc3n2)cc1`, the “%Inh” value is given as 0%.

In the case of `COc1ccc(-c2coc3ccc(-c4nnc(SCc5cccc(C#N)c5)o4)cc23)cc1`, the “%Inh” value is 0%.

As for `OCCCNc1nccc(-c2c(-c3cccc(C(F)(F)F)c3)nn3cc(C(F)(F)F)ccc23)n1` [GW630813], the “%Inh” value was 0%.

For the compound `COC(=O)c1c(-c2ccccc2)c2cc(Br)ccc2c(=O)n1Cc1ccc(S(C)(=O)=O)cc1`, the “%Inh” value stood at 24%.

With `Cc1cc(Nc2nc(-c3cccc(C)n3)nc3ccccc23)ccn1` [GW872411], the “%Inh” value was determined as 0%.

For `Nc1ncnc2c1ncn2-c1ccc(Cl)cc1` [AH2635], the “%Inh” value is on record as 0%.

Turning to `CN(C)c1cc(-c2ccc3c(N)n[nH]c3c2)nc(N)n1` [GSK2219329], the “%Inh” value is 0%.

As for `COc1ccc(-c2cc3c(C)nc(N)nc3n([C@H]3CC[C@H](OCCO)CC3)c2=O)cn1`, the “%Inh” value amounted to 0%.

Regarding `O=C(NCc1cccs1)c1cc(C(=O)c2c(Cl)cccc2Cl)c[nH]1` [GW823670], the “%Inh” value turned out to be 0%.

As to `COc1cc2ncn(-c3cc(OCc4ccncc4Br)c(C(N)=O)s3)c2cc1OC` [GW854278], the “%Inh” value came to 0%.

For `Cc1nnc(-c2ccc(C)c(-c3ccc(C(=O)O)cc3)c2)o1` [GW608005], the “%Inh” value is listed as 0%.

Regarding `Cc1nc(N(C)[C@H]2CN(C(=O)CC#N)CC[C@H]2C)c2cc[nH]c2n1`, the “%Inh” value worked out at 10%.

As to `O=C1NC(=O)C(c2ccccc2)=C1Nc1cccc(O)c1` [SB-390534], the “%Inh” value came out at 16%.

For `COc1ccc(Nc2nccc(N3CCC(NS(=O)(=O)c4ccc(NC(C)=O)cc4)C3)n2)cc1` (stereo not shown) [GSK1379729], the “%Inh” value came out at 17%.

In the case of `COC(=O)c1c(-c2ccccc2)c2cc(Br)ccc2c(=O)n1Cc1ccc(NC(=O)CCC(=O)O)cc1`, the “%Inh” value is 5%.

`Cl.NS(=O)(=O)c1cccc(Nc2cc(-c3ccc(F)cc3)n[nH]2)c1` [GW824645]: the “%Inh” value is on record as 0%.

In the case of `Fc1cccc(CSc2nnc(-c3ccc4c(c3)CCO4)o2)c1`, the “%Inh” value was 10%.

Turning to `Cl.c1ccc(Cn2cnc3cc(Nc4ncnc5ccccc45)ccc32)cc1` [GW272142], the “%Inh” value came out at 0%.

For `CN1C(=O)C(Nc2cc(Cl)c(O)c(Cl)c2)=C(c2ccc(Cl)cc2)C1=O` [SB-404321], the “%Inh” value is recorded as 0%.

`COc1cc(OC)cc(-c2cc3cnc(N)nc3nc2NC(=O)NC(C)(C)C)c1`: the “%Inh” value was 0%.

As for `Nc1ncnc2c1ncn2-c1cccc2ccccc12` [SKF-97184], the “%Inh” value came to 0%.

With `COc1cccc(C2=C(N(C)c3ccccc3)C(=O)NC2=O)c1` [SB-334865], the “%Inh” value is reported as 5%.

On to `Cc1ccc(Oc2ccc(Nc3ncnc4cc[nH]c34)cc2C)cn1`, for which the “%Inh” value came to 0%.

For `CN1C(=O)C(Nc2ccccc2)=C(c2ccccc2)C1=O` [SB-300079], the “%Inh” value is 0%.

As for `CCc1nc(-c2cccc(C)c2)c(-c2ccncc2)s1`, the “%Inh” value worked out at 0%.

In the case of `Cc1cccc(-c2nc(Nc3ccc4c(cnn4C)c3)c3ccccc3n2)n1` [GW876731], the “%Inh” value worked out at 0%.

In the case of `Nc1n[nH]c2nnc(-c3ccccc3)c(-c3ccccc3)c12` [GW554060], the “%Inh” value was 0%.

Regarding `CCS(=O)c1ccc(-c2coc3ccc(-c4nnc(C)o4)cc23)cc1` (stereo not shown), the “%Inh” value stood at 0%.

On to `COc1ccc(CNC(=O)NC2CCN(c3ccnc(Nc4ccc(F)cc4)n3)C2)cc1` (stereo not shown) [GSK1379706], for which the “%Inh” value is 1%.

As for `COc1ccc(-n2cnc3c(N)ncnc32)cc1` [SKF-97236], the “%Inh” value was 1%.

In the case of `COc1ccc(-c2cc3c(C)nc(N)nc3n([C@H]3CC[C@H](O)CC3)c2=O)cn1`, the “%Inh” value is listed as 0%.

With `Nc1ncnc2c1ncn2-c1cccc(F)c1` [SKF-97560], the “%Inh” value worked out at 10%.

With `Cc1cccc(-c2cc(-c3c[nH]nc3-c3ccccn3)ccn2)c1` [GW679395], the “%Inh” value worked out at 0%.

`Cc1c(Cn2c(C)nn3c(=O)cc(N4CCO[C@H](C)C4)nc23)cccc1C(F)(F)F` [GSK2373690]: the “%Inh” value turned out to be 22%.

`CCCNC(=O)Nc1ccc(Oc2ncnc3ccn(C)c23)cc1`: the “%Inh” value was 0%.
